Results reported in PubChem BioAssay AID748 (Sanford-Burnham Center for Chemical Genomics, 2007).
About 100 (0.1%) of roughly 96,000 compounds were called active.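 Rule for the calls: active = displacement above 50% at 20 µM plus a fluorescence interference ratio under 1.5; inactive = the rest.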 Only a selection was taken, and actives are over-represented in it overall. Measured potencies and affinities stand elsewhere.

What follows are compounds tested against Bcl-2-like protein 10 (Homo sapiens) (UniProt Q9HD36) (assay: displacers of TR3 peptide from Bcl-B, primary screen, selectivity assay for Bfl-1 inhibitor project, biochemical, fluorescence polarization, FITC-TR3 peptide (AID 748;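 note: plate controls were wells without compound for no effect and wells lacking Bcl-B protein for full effect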)). Conditions: FP displacement of FITC-TR3 peptide from Bcl-B; at 20 µM; active compounds read high.

displacement, inactive:
Cc1ccc(NS(=O)(=O)c2ccc(C(=O)N3CCN(c4ccccn4)CC3)cc2)cc1 3.6%
Cc1ccc(SC(CC(=O)c2ccc(C)cc2)C(=O)O)cc1 (centres undefined) -5%
Cc1cc(C)n(-c2ccc(C(=O)Nc3ccc4c(c3)OCO4)cc2)n1 -4.8%
O=C(CCC1CCCC1)N1CCN(S(=O)(=O)Cc2ccccc2)CC1 -7.6%
Cc1ccc(S(=O)(=O)Cc2ccc(C(=O)N3CCCCCC3)o2)cc1 21.6%
CCCCC(=O)NC1=NC(=O)C(C)(C)S1 -8%
O=C1NC(c2ccco2)Nc2ccccc21 (centres undefined) -1.7%
O=C(c1cccnc1)N1CCc2ccccc21 -1.9%
O=C(Nc1cccc(C(F)(F)F)c1)c1ccc2nc(-c3ccco3)c(-c3ccco3)nc2c1 19.6%
COc1ccc(-c2cc(C(F)(F)F)nc(SCC(=O)N3CCOCC3)n2)cc1OC -2.2%
Cc1ccc(S(=O)(=O)CCC(=O)OCC(=O)Nc2ncc(Cl)cc2Cl)cc1 24.5%
CCSc1nc(O)c(Cc2ccccc2)c(=O)[nH]1 10.2%
CC(C)OC(=O)C(NC(=O)c1ccccc1)=C1CCCCC1 -12.9%
CCOC(=O)c1cc2c(=O)n3cccc(C)c3nc2n(Cc2ccccc2Cl)c1=N -0.7%
CCn1c2ccccc2c2nnc(SCc3cc(=O)n4ccsc4n3)nc21 -0.4%
CC(/C=C/c1ccco1)=N/NC(=O)Cc1cccs1 -47.4%
Cc1nnc(SCCn2c(N3CCC(C)CC3)nc3c2c(=O)[nH]c(=O)n3C)s1 -6.3%
Cc1cc(C)n(C(=O)CCN2C(=O)c3ccccc3C2=O)n1 -3.1%
O=C(COC(=O)c1cc(-c2ccco2)nc2ccccc12)NCc1ccccc1 -3%
CCc1cc(C(=O)Cc2cnn(-c3ccccc3)c2)c(O)cc1O -5.9%
COc1ccc(CN2C(=O)CN(C3CCCCCC3)C(=O)C2c2ccc(F)cc2)cc1 (centres undefined) -2.9%
Cc1nnc(SCC(=O)Nc2cccc(C(F)(F)F)c2)n1Cc1ccco1 4.7%
Cc1ccc(C)c(NC(=O)C2C(c3ccccc3)C2(Cl)Cl)c1 (centres undefined) -7.6%
COc1ccc(/C=N/NC(=O)COc2ccccc2-c2ccccc2)cc1 -6.4%
Cc1c(C(=O)OCC2CCCO2)[nH]c2c1C(=O)CC(c1ccc(N(C)C)cc1)C2 (centres undefined) -1.6%
COCC(C)n1c(C)cc(C(=O)COC(=O)c2nc3nc(C)cc(C)n3n2)c1C (centres undefined) 9.9%
CC(NC(=O)CSc1nnc(CC(=O)Nc2ccc(Cl)c(Cl)c2)n1C)c1ccccc1 (centres undefined) -13.6%
CC(=O)Nc1ccc(S(=O)(=O)NC2=C(N3CCN(c4ccc(F)cc4)CC3)C(=O)c3ccccc3C2=O)cc1 30.5%
O=C(Nc1ccc(F)cc1F)c1cc2ncc(Br)cn2n1 -2.9%
O=C(OCC(=O)N1CCN(C(=O)c2ccco2)CC1)c1cc(-c2ccc(F)cc2)nc2ccccc12 8.8%
Clc1ccc(CN2CCCCCCC2)cc1Cl -0.5%
Cc1ccc(O)c(C(=O)c2cnn(-c3ccccc3)c2)c1 -8.5%
Cc1cc(S(=O)(=O)Nc2ccccc2C(=O)O)ccc1Cl -4.3%
O=C(Nc1ccc(-c2nnc(-c3ccco3)o2)cc1)C(c1ccccc1)c1ccccc1 3.9%
CCSc1nnc(NC(=O)c2ccccn2)s1 2.1%
Cc1cc(C(=O)NCCC2=CCCCC2)no1 -6.6%
CCOc1ccccc1N1CCN(C(=O)c2cc3c(s2)CCC3)CC1 0.5%
Cc1ccc(S(=O)(=O)N2CCOCC2)cc1C(=O)OCC(=O)N1c2ccccc2NC(=O)C1(C)C 25%
COc1ccc(OCCC(=O)OCC(=O)NCc2ccco2)cc1 16.1%
OC1CCN(c2ncnc3nc[nH]c23)CC1 2.2%
O=C(c1cc2c(s1)CCCCC2)N1CCN(c2ncccn2)CC1 -2.1%
Cc1cccc(OCCCC(=O)O)c1 -8.7%
Clc1ccc(CN(Cc2ccccc2)C(c2cccs2)c2nnnn2C2CCCC2)cc1 (centres undefined) -9.7%
O=C(COC(=O)CCCN1C(=O)c2ccccc2C1=O)Nc1ncc(Cl)cc1Cl 43.6%
Cc1ccc(CC(=O)NC(C)CCc2ccccc2)cc1 (centres undefined) 1%
CCS(=O)(=O)/N=C(\N)c1ccccc1 2.5%
Cc1cc(C)c2c(=O)c3c(oc2c1)C(=O)N(CCO)C3c1cccc(O)c1 (centres undefined) 3.4%
COc1cc(CCC(=O)OCC(=O)Nc2ncc(Cl)cc2Cl)cc(OC)c1OC 32.6%
Cc1cccc(NC(=O)CSc2nnc(-c3ccco3)c(-c3ccco3)n2)c1C 37.3%
CCCn1c(CCC(=O)O)ccc1-c1cccs1 2.8%
CSCCC(NC(=O)c1ccco1)C(=O)OCC(=O)Nc1ncc(Cl)c(C)c1Cl (centres undefined) 14.7%
COC(=O)CSc1nc2sc3c(c2c(=O)n1C1CCCCC1)CCN(C)C3 -62.9%
O=C(Nc1ccc2c(c1)OCO2)c1cnn2c(C(F)(F)F)cc(-c3ccco3)nc12 10.1%
COC(=O)c1cccc(NC(=O)COC(=O)CSc2nc(C)cc(C)n2)c1 -13.3%
O=C(O)c1cc(-c2ccc(/C=N/Nc3ccc(Cl)cc3)o2)ccc1Cl -20.9%
CCN(CC)S(=O)(=O)c1cc(C(=O)O)c(Cl)cc1Cl -5.8%
COC(=O)c1cn(NC(=O)c2cccc(OC)c2)c(=O)c2ccccc12 10.2%
C=CCn1c(SCC(=O)NC2CCCC2)nc2scc(-c3ccco3)c2c1=O 29.6%
COc1ccc(CNCC(O)(c2ccccc2)c2ccc(Cl)cc2)cc1 (centres undefined) -0.9%
Brc1ccc(-c2nn3c(-c4ccco4)nnc3s2)o1 30%
O=C1CC(=O)C(n2cncn2)C(c2c(F)cccc2Cl)C1 (centres undefined) 1.3%
CCOC(=O)c1cccc(NC(=O)CSc2nc(N)cc(N)n2)c1 -1.6%
O=CNCCCc1nc2ccccc2n1Cc1cccc2ccccc12 1.8%
CCOC(=O)CC(N)c1ccc(OC)cc1 (centres undefined) 14.7%
